Out of some 5,500 compounds screened, about 2,000 (36%) were called active. Inconclusive results (about 18%) are left out. Cut-off read from the data, not from the text of the source: active = normalized growth mostly below about 0.91 (no sharp cut-off); inconclusive = no clear call, values can overlap the other calls; inactive = mostly above about 0.92. The list shows a part of the results.
Test: chemical genetic growth profiling, strain panel (AID 1159580);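 note: tested at 20 µM; growth read once vehicle control cultures reached saturation at 30 °C; 1 = growth at the plate median or of vehicle wells; lower values mean less growth of the strain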
Settings: growth OD
[1] = S. cerevisiae deletion strains, locus YDL101C, strain DUN1, hits give low values
[2] = S. cerevisiae deletion strains, locus YHR030C, strain SLT2, hits give low values

Measured: normalized growth

FC(F)(F)c1cc(Cl)c2nsnc2c1
inactive: S. cerevisiae deletion strains, locus YAL013W, strain DEP1, hits give low values 1 | S. cerevisiae deletion strains, locus YBR229C, strain ROT2, hits give low values 0.993 | [1] 1.01 | S. cerevisiae deletion strains, locus YDR150W, strain NUM1, hits give low values 1 | S. cerevisiae deletion strains, locus YEL061C, strain CIN8, hits give low values 0.99 | S. cerevisiae deletion strains, locus YGR078C, strain PAC10, hits give low values 0.997 | S. cerevisiae deletion strains, locus YGR229C, strain SMI1, hits give low values 1 | [2] 1.02 | S. cerevisiae deletion strains, locus YHR087W, strain rtc3, hits give low values 1.01 | S. cerevisiae deletion strains, locus YJL187C, strain SWE1, hits give low values 0.99 | S. cerevisiae deletion strains, locus YJR043C, strain POL32, hits give low values 0.998 | S. cerevisiae deletion strains, locus YJR075W, strain HOC1, hits give low values 0.985 | S. cerevisiae deletion strains, locus YLR039C, strain RIC1, hits give low values 0.991 | S. cerevisiae deletion strains, locus YLR058C, strain SHM2 (second series), hits give low values 0.993 | S. cerevisiae deletion strains, locus YLR085C, strain ARP6, hits give low values 1.01 | S. cerevisiae deletion strains, locus YLR262C, strain YPT6, hits give low values 0.974 | S. cerevisiae deletion strains, locus YML094W, strain GIM5, hits give low values 1.06 | S. cerevisiae deletion strains, locus YMR219W, strain ESC1, hits give low values 1 | S. cerevisiae deletion strains, locus YMR263W, strain SAP30, hits give low values 1 | S. cerevisiae deletion strains, locus YMR307W, strain GAS1, hits give low values 1.01 | S. cerevisiae deletion strains, locus YNL153C, strain GIM3, hits give low values 0.996 | S. cerevisiae deletion strains, locus YNL298W, strain CLA4 (second series), hits give low values 0.993 | S. cerevisiae deletion strains, locus YNL322C, strain KRE1, hits give low values 0.995 | S. cerevisiae deletion strains, locus YNR030W, strain Alg12, hits give low values 1.01 | S. cerevisiae deletion strains, locus YPL055C, strain LGE1, hits give low values 1.03 | S. cerevisiae deletion strains, locus YPL241C, strain CIN2, hits give low values 1.08 | S. cerevisiae deletion strains, locus YPR135W, strain CTF4, hits give low values 1.03 | S. cerevisiae strains, strain wild type, hits give low values 0.987

O=S(=O)(Nc1cc(Cl)c(Cl)cc1Cl)c1cc(C(F)(F)F)cc(C(F)(F)F)c1
inactive: S. cerevisiae deletion strains, locus YAR019C, strain CDC15, hits give low values 0.957 | S. cerevisiae deletion strains, locus YBL105C, strain PKC1, hits give low values 0.956 | S. cerevisiae deletion strains, locus YBR135W, strain CKS1, hits give low values 0.961 | S. cerevisiae deletion strains, locus YBR136W, strain MEC1, hits give low values 0.954 | S. cerevisiae deletion strains, locus YBR160W, strain CDC28, hits give low values 0.946 | S. cerevisiae deletion strains, locus YDL017W, strain CDC7, hits give low values 0.959 | S. cerevisiae deletion strains, locus YDL028C, strain MPS1, hits give low values 0.962 | [1] 0.972 | S. cerevisiae deletion strains, locus YDL108W, strain KIN28, hits give low values 0.966 | S. cerevisiae deletion strains, locus YDL132W, strain cdc53, hits give low values 0.963 | S. cerevisiae deletion strains, locus YDL214C, strain PRR2, hits give low values 0.924 | S. cerevisiae deletion strains, locus YDR052C, strain DBF4, hits give low values 0.941 | S. cerevisiae deletion strains, locus YDR054C, strain cdc34, hits give low values 0.953 | S. cerevisiae deletion strains, locus YDR226W, strain ADK1, hits give low values 0.956 | S. cerevisiae deletion strains, locus YDR477W, strain SNF1, hits give low values 0.919 | S. cerevisiae deletion strains, locus YER123W, strain YCK3, hits give low values 0.882 | S. cerevisiae deletion strains, locus YER133W, strain GLC7, hits give low values 0.937 | S. cerevisiae deletion strains, locus YFL009W, strain cdc4, hits give low values 0.959 | S. cerevisiae deletion strains, locus YFL029C, strain CAK1, hits give low values 0.955 | S. cerevisiae deletion strains, locus YFR003C, strain YPI1, hits give low values 0.964 | S. cerevisiae deletion strains, locus YFR019W, strain FAB1, hits give low values 0.916 | S. cerevisiae deletion strains, locus YFR028C, strain CDC14, hits give low values 0.958 | S. cerevisiae deletion strains, locus YGR040W, strain KSS1, hits give low values 0.9 | S. cerevisiae deletion strains, locus YGR052W, strain FMP48, hits give low values 0.913 | S. cerevisiae deletion strains, locus YGR092W, strain DBF2, hits give low values 0.892 | S. cerevisiae deletion strains, locus YHR079C, strain IRE1, hits give low values 0.897 | S. cerevisiae deletion strains, locus YHR082C, strain KSP1, hits give low values 0.899 | S. cerevisiae deletion strains, locus YHR205W, strain SCH9, hits give low values 0.946 | S. cerevisiae deletion strains, locus YIL147C, strain SLN1, hits give low values 0.963 | S. cerevisiae deletion strains, locus YJL095W, strain BCK1, hits give low values 0.963 | S. cerevisiae deletion strains, locus YJL128C, strain PBS2, hits give low values 0.969 | S. cerevisiae deletion strains, locus YJL157C, strain FAR1, hits give low values 0.892 | S. cerevisiae deletion strains, locus YJR016C, strain ILV3, hits give low values 0.968 | S. cerevisiae deletion strains, locus YJR066W, strain TOR1 (second series), hits give low values 0.92 | S. cerevisiae deletion strains, locus YJR066W, strain TOR1, hits give low values 0.976 | S. cerevisiae deletion strains, locus YKL048C, strain ELM1, hits give low values 0.906 | S. cerevisiae deletion strains, locus YKL067W, strain YNK1, hits give low values 0.935 | S. cerevisiae deletion strains, locus YKL101W, strain HSL1, hits give low values 0.902 | S. cerevisiae deletion strains, locus YKL193C, strain SDS22, hits give low values 0.963 | S. cerevisiae deletion strains, locus YKL203C, strain TOR2, hits give low values 0.955 | S. cerevisiae deletion strains, locus YLR133W, strain CKI1, hits give low values 0.903 | S. cerevisiae deletion strains, locus YLR403W, strain SFP1, hits give low values 0.916 | S. cerevisiae deletion strains, locus YML070W, strain DAK1, hits give low values 0.911 | S. cerevisiae deletion strains, locus YMR001C, strain CDC5, hits give low values 0.96 | S. cerevisiae deletion strains, locus YMR205C, strain PFK2 (second series), hits give low values 0.954 | S. cerevisiae deletion strains, locus YMR277W, strain FCP1, hits give low values 0.963 | S. cerevisiae deletion strains, locus YNL006W, strain LST8, hits give low values 0.966 | S. cerevisiae deletion strains, locus YNL020C, strain ARK1, hits give low values 0.89 | S. cerevisiae deletion strains, locus YNL161W, strain CBK1, hits give low values 0.962 | S. cerevisiae deletion strains, locus YNL183C, strain NPR1, hits give low values 0.916 | S. cerevisiae deletion strains, locus YNL207W, strain RIO2, hits give low values 0.948 | S. cerevisiae deletion strains, locus YNL222W, strain SSU72, hits give low values 0.962 | S. cerevisiae deletion strains, locus YNL307C, strain MCK1 (second series), hits give low values 0.874 | S. cerevisiae deletion strains, locus YOL078W, strain AVO1, hits give low values 0.959 | S. cerevisiae deletion strains, locus YOL136C, strain PFK27, hits give low values 0.871 | S. cerevisiae deletion strains, locus YOR061W, strain CKA2, hits give low values 0.93 | S. cerevisiae deletion strains, locus YOR119C, strain RIO1, hits give low values 0.983 | S. cerevisiae deletion strains, locus YOR231W, strain MKK1, hits give low values 0.913 | S. cerevisiae deletion strains, locus YOR329C, strain SCD5, hits give low values 0.963 | S. cerevisiae deletion strains, locus YPL031C, strain PHO85, hits give low values 0.917 | S. cerevisiae deletion strains, locus YPL153C, strain RAD53, hits give low values 0.921 | S. cerevisiae deletion strains, locus YPL204W, strain HRR25, hits give low values 0.881 | S. cerevisiae deletion strains, locus YPL209C, strain IPL1, hits give low values 0.952 | S. cerevisiae deletion strains, locus YPR025C, strain CCL1, hits give low values 0.962 | S. cerevisiae deletion strains, locus YPR106W, strain ISR1, hits give low values 0.946 | S. cerevisiae deletion strains, locus YPR111W, strain DBF20, hits give low values 0.944 | S. cerevisiae deletion strains, strain NNK1, hits give low values 0.956 | S. cerevisiae deletion strains, strain TSCII, hits give low values 0.956
active: [2] 0.71 | S. cerevisiae deletion strains, locus YLR113W, strain HOG1, hits give low values 0.818 | S. cerevisiae deletion strains, locus YPL256C, strain CLN2, hits give low values 0.813

— PubChem BioAssay AID1159580 (chemical genetic matrix, 2015)
